Unmarked numbers belong to inactive results. Inconclusive results are not listed. The source made the active and inactive calls. Calls follow the shape of the dose curve; as a rule, active = well fitted curve in the direction sought with a large enough effect in the repeat runs; inconclusive = weak or mixed curves; inactive = no such curve, though single readings can be large; an effect the other way counts as inactive or inconclusive.

A short description of assay [1]: A CellTox Green Cytotoxicity Assay to monitor cytotoxicity in HEK293 cells - 40 hour (AID 1224871). Also: nearly all actives have a fitted effect of over 45% in size. Also: potency is read from the fitted curve at half-maximal effect. Summed up:
(§1)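 Nonlytic real-time cytotoxicity: HEK293 + CellTox Green reagent plated, 5 h preincubation, pintool compound addition (23 nL in DMSO), 37 C for 40 h, fluorescence measured at successive time points.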

Assay [2] is described as follows: qHTS RealTime-Glo MT Cell Viability Assay in HepG2 cells - 8 hour (AID 1224873). Also: nearly all actives have a fitted effect of over 55% in size. Summed up: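 HepG2 cells (600/well) mixed with RealTime-Glo MT reagent, settled 5 h at 37 C/5% CO2 before compound addition. Nonlytic NanoLuc luminescence from viable-cell prosubstrate reduction read repeatedly during 40 h treatment at 37 C.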
Assay [3] is described as follows: qHTS RealTime-Glo MT Cell Viability Assay in HEK293 cells - 40 hour (AID 1224874). Also: nearly all actives have a fitted effect of over 50% in size. Also: potency is read from the fitted curve at half-maximal effect. The conditions noted are these: RealTime-Glo luminescence; max response: active compounds read low. Summed up:
(§2)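 Cells were seeded together with NanoLuc luciferase and a prosubstrate that viable cells reduce to a luciferase substrate. After a 5 h incubation at 37 C/5% CO2, compounds were added and luminescence was measured repeatedly during 40 h of treatment.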

Assay [4] can be described thus: A CellTox Green Cytotoxicity Assay to monitor cytotoxicity in HEK293 cells - 24 hour (AID 1224875). Also: series mostly up to about 77 µM; nearly all actives have a fitted effect of over 45% in size. Summed up:
as §1

The nature of assay [5]: A CellTox Green Cytotoxicity Assay to monitor cytotoxicity in HepG2 cells - 16 hour (AID 1224876). Also: nearly all actives have a fitted effect of over 45% in size. Summed up:
(§3)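 Read-out is fluorescence of a cyanine dye excluded from live cells that stains DNA of dead HepG2 cells, with signal proportional to cytotoxicity. Plates were read at 0, 8, 16, 24, 32 and 40 h after compound addition.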

A short description of assay [6]: qHTS RealTime-Glo MT Cell Viability Assay in HepG2 cells - 32 hour (AID 1224877). Also: nearly all actives have a fitted effect of over 55% in size. Summed up: (§4)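 Compound treatment began 5 h after plating HepG2 cells (600/well) with NanoLuc luciferase and prosubstrate. Plates stayed at 37 C for 40 h; luminescence was captured at six time points, 0 h through 40 h.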
(Quantitative high-throughput screening tests each substance at several concentrations.)

A short description of assay [7]: A CellTox Green Cytotoxicity Assay to monitor cytotoxicity in HepG2 cells - 24 hour (AID 1224878). Also: nearly all actives have a fitted effect of over 45% in size. Also: potency is read from the fitted curve at half-maximal effect. The essentials: as §3
Assay [8] can be described thus: A CellTox Green Cytotoxicity Assay to monitor cytotoxicity in HepG2 cells - 40 hour (AID 1224879). Also: nearly all actives have a fitted effect of over 40% in size. Also: potency is read from the fitted curve at half-maximal effect. The essentials:
as §3

A short description of assay [9]: qHTS RealTime-Glo MT Cell Viability Assay in HEK293 cells - 0 hour (AID 1224880). The essentials:
as §2

Assay [10] in a line: A CellTox Green Cytotoxicity Assay to monitor cytotoxicity in HEK293 cells - 32 hour (AID 1224881). Also: nearly all actives have a fitted effect of over 40% in size. Also: potency is read from the fitted curve at half-maximal effect. The essentials: as §1
The nature of assay [11]: A CellTox Green Cytotoxicity Assay to monitor cytotoxicity in HepG2 cells - 0 hour (AID 1224882). Also: nearly all actives have a fitted effect of over 35% in size. The essentials: as §3
Assay [12] in a line: A CellTox Green Cytotoxicity Assay to monitor cytotoxicity in HepG2 cells - 32 hour (AID 1224883). Also: nearly all actives have a fitted effect of over 50% in size. Also: potency is read from the fitted curve at half-maximal effect. The essentials:
as §3

The nature of assay [13]: A CellTox Green Cytotoxicity Assay to monitor cytotoxicity in HEK293 cells - 8 hour (AID 1224884). Also: nearly all actives have a fitted effect of over 35% in size. The essentials:
as §1

The nature of assay [14]: qHTS RealTime-Glo MT Cell Viability Assay in HepG2 cells - 16 hour (AID 1224885). Also: nearly all actives have a fitted effect of over 50% in size. The essentials:
as §4

Assay [15] in a line: qHTS RealTime-Glo MT Cell Viability Assay in HEK293 cells - 8 hour (AID 1224887). Also: top concentration of the series differs between compounds; nearly all actives have a fitted effect of over 50% in size. The essentials:
as §2

Assay [16] is described as follows: A CellTox Green Cytotoxicity Assay to monitor cytotoxicity in HEK293 cells - 16 hour (AID 1224888). Also: nearly all actives have a fitted effect of over 35% in size. The essentials: as §1
The nature of assay [17]: qHTS RealTime-Glo MT Cell Viability Assay in HepG2 cells - 0 hour (AID 1224889). Also: nearly all actives have a fitted effect of over 50% in size. Also: potency is read from the fitted curve at half-maximal effect. Summed up:
as §4

The nature of assay [18]: A CellTox Green Cytotoxicity Assay to monitor cytotoxicity in HepG2 cells - 8 hour (AID 1224890). Also: nearly all actives have a fitted effect of over 45% in size. The essentials:
as §3

The nature of assay [19]: qHTS RealTime-Glo MT Cell Viability Assay in HEK293 cells - 16 hour (AID 1224872). Also: nearly all actives have a fitted effect of over 50% in size. Also: potency is read from the fitted curve at half-maximal effect. The essentials:
(§5)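 Quantitative high-throughput screen of the Tox21 10K library in HEK293: cells and RealTime-Glo reagents plated together, compound added at 5 h, luminescence monitored through 40 h at 37 C.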

Assay [20] in a line: qHTS RealTime-Glo MT Cell Viability Assay in HEK293 cells - 24 hour (AID 1224886). Also: nearly all actives have a fitted effect of over 50% in size. Also: potency is read from the fitted curve at half-maximal effect. Summed up:
as §5
% is scaled to controls: 0 for no effect and ±100 for the full control effect.

Consider `CN(C)c1ccc(CCO)cc1`, for which the Potency entry in [1], in assay [2], in assay [4], in [5], in [6] and in assay [7] was “inactive” in each case. Moreover, the Potency result in [8], in [9], in [10], in assay [11], in assay [12] and in assay [13] was “inactive” each time. Moreover, the Potency result in assay [14], in assay [15], in [16], in [17] and in [18] was “inactive” throughout. Further, the Potency in assay [3] is 34.5 µM (active).
For `COc1ccc2cccc(CCNC(C)=O)c2c1`, the Potency entry in [1], in assay [19], in assay [4], in assay [6], in assay [9] and in assay [10] was “inactive” each time. The Potency result in assay [13], in assay [14], in assay [20], in assay [15], in assay [16] and in assay [17] was “inactive” in each case. In [3], the max response was -8.88%.
As to `CC(C)O.CC(C)O.CCOC(=O)/C=C(\C)O.CCOC(=O)/C=C(\C)O.[Ti]`, the Potency result in [1], in [2], in assay [4], in assay [5], in assay [6] and in [7] was “inactive” throughout. For the same molecule, the Potency result in [8], in [9], in assay [10], in [11], in assay [14] and in [20] was “inactive” throughout. Moreover, the Potency result in assay [15], in [16], in assay [17] and in assay [18] was “inactive” in each case. The max response in assay [3] is -0.8%.
On to `C=C1[C@H]2CC[C@@H]3[C@H]2C(C)(C)CCC[C@]13C`, for which the Potency result in assay [1], in [2], in assay [4], in assay [5], in [6] and in assay [7] was “inactive” throughout. Besides, the Potency entry in assay [8], in assay [9], in [10], in assay [12], in assay [13] and in [14] was “inactive” throughout. For the same molecule, the Potency result in assay [20], in [15], in assay [16], in [17] and in assay [18] was “inactive” each time. In addition, in assay [3], the max response is -2.59%.
As for `Cc1ccccc1S(=O)(=O)O`, the Potency result in assay [1], in assay [2], in [4], in assay [5], in assay [6] and in [7] was “inactive” in each case. In addition, the Potency entry in assay [8], in [9], in assay [10], in assay [12], in [13] and in [14] was “inactive” throughout. Further, the Potency entry in assay [20], in [16], in [17] and in assay [18] was “inactive” throughout. Also, the max response in assay [3] was 3.84%.
As to `OC(CN1CCC(Cc2ccc(F)cc2)CC1)c1ccc(Cl)cc1` (stereo not given), the Potency in assay [1] was 21.3 µM (active); in assay [19] it was 9.52 µM (active); in [3], 9.52 µM (active); in assay [7] it was 21.3 µM (active); in assay [8] it was 23.9 µM (active); in assay [10], 21.3 µM (active). Besides, the Potency in [12] was 23.9 µM (active); in assay [20] it was 9.52 µM (active). Further, the Potency result in [11], in assay [13] and in [17] was “inactive” each time.
`C=CC(=O)OCCOc1ccccc1`: the Potency result in assay [1], in assay [19], in assay [4], in assay [5], in assay [6] and in assay [7] was “inactive” throughout. Moreover, the Potency entry in [8], in [9], in assay [10], in assay [11], in assay [12] and in assay [13] was “inactive” throughout. Moreover, the Potency result in [14], in assay [20], in assay [15], in [16], in [17] and in assay [18] was “inactive” in each case.
For `CCCCC(CC)CN1C(=O)C2C3C=CC(C3)C2C1=O` (stereo not given), the Potency in assay [1] and in assay [10] was 30.9 µM (active) each time. For the same molecule, the Potency result in [2], in assay [5], in assay [6], in assay [7], in assay [8] and in assay [9] was “inactive” each time. Besides, the Potency result in [11], in [12], in [13], in assay [14], in assay [16] and in assay [17] was “inactive” in each case. For the same molecule, the Potency result in assay [18] was “inactive”.
As for `COc1cc2nc(Cl)nc(N)c2cc1OC`, the Potency entry in assay [1], in assay [2], in [4], in [5], in [6] and in assay [7] was “inactive” in each case. In addition, the Potency entry in assay [8], in [9], in assay [10], in assay [11], in [12] and in assay [13] was “inactive” throughout. For the same molecule, the Potency result in assay [14], in assay [16] and in assay [17] was “inactive” in each case.
Turning to `O=C(OCCCCCCOC(=O)c1ccccc1)c1ccccc1`, the Potency result in assay [1], in [2], in [4], in assay [5], in assay [6] and in assay [7] was “inactive” each time. In addition, the Potency entry in assay [8], in [10], in [11], in assay [13], in assay [14] and in assay [16] was “inactive” each time. In addition, the Potency result in [17] and in assay [18] was “inactive” in each case.
As to `O=C(O)C1(C(=O)Nc2ccc(Cl)cc2Cl)CC1`, the Potency entry in [1], in assay [2], in assay [4], in assay [5], in [6] and in assay [7] was “inactive” throughout. In addition, the Potency entry in assay [8], in assay [10], in [11], in assay [13], in assay [14] and in assay [20] was “inactive” each time. For the same molecule, the Potency result in [16], in assay [17] and in [18] was “inactive” each time.
Consider `Cn1c(=O)cc(Oc2ccc(F)cc2F)c2cnc(NCC(C)(C)O)nc21`, for which the Potency result in assay [1], in [2], in assay [4], in assay [5], in assay [6] and in assay [7] was “inactive” in each case. The Potency entry in [8], in assay [9], in assay [10], in assay [11], in [13] and in assay [14] was “inactive” in each case. Moreover, the Potency entry in assay [16], in [17] and in assay [18] was “inactive” throughout.
With `COc1cc2nc(N3CCN(C(=O)C4COc5ccccc5O4)CC3)nc(N)c2cc1OC` (stereo not given), the Potency entry in [1], in assay [4], in assay [5], in [6], in [10] and in assay [11] was “inactive” throughout. Moreover, the Potency result in [13], in assay [14], in assay [16] and in assay [18] was “inactive” throughout. Also, the Potency in assay [7] is 23.9 µM (active); in assay [8], 23.9 µM (active); in assay [12] it was 23.9 µM (active); in assay [20], 21.3 µM (active); in assay [17], 10.7 µM (active).
With `CN(C)C(=O)NC1(c2ccccc2)CCN(CC[C@@]2(c3ccc(F)c(F)c3)CN(C(=O)c3ccccc3)CCO2)CC1`, the Potency entry in assay [1], in assay [4], in assay [5], in [6], in [7] and in [9] was “inactive” throughout. Moreover, the Potency entry in assay [10], in assay [11], in assay [12], in assay [13], in assay [14] and in assay [16] was “inactive” throughout. Besides, the Potency entry in assay [17] and in assay [18] was “inactive” each time.

Values taken from PubChem BioAssay (Tox21).
